# Test results reported in ChEMBL document CHEMBL3988442, “University of Dundee, Small-Polar-MMV Screening Library” (2021).
# For some assays here: Measured potencies and affinities stand elsewhere.
# How the values were obtained:
# Design in all cases: scale not given: direction of the effect not stated beside the values
# [1] = target: Protein translocase subunit SecA (Escherichia coli (strain K12)) (UniProt P10408); assay: Assay to Identify E. coli SecA ATPase Inhibitors; assay type: functional; details: 30 µM
# [2] = target: T1, Ubiquitin-activating enzyme e1, putative (Leishmania donovani (strain BPK282A1)) (UniProt E9BSI1); assay: Leishmania donovani Ubiquitin Activating Enzyme (LdE1); assay type: functional; details: 30 µM
# T1 sequence (whole entry): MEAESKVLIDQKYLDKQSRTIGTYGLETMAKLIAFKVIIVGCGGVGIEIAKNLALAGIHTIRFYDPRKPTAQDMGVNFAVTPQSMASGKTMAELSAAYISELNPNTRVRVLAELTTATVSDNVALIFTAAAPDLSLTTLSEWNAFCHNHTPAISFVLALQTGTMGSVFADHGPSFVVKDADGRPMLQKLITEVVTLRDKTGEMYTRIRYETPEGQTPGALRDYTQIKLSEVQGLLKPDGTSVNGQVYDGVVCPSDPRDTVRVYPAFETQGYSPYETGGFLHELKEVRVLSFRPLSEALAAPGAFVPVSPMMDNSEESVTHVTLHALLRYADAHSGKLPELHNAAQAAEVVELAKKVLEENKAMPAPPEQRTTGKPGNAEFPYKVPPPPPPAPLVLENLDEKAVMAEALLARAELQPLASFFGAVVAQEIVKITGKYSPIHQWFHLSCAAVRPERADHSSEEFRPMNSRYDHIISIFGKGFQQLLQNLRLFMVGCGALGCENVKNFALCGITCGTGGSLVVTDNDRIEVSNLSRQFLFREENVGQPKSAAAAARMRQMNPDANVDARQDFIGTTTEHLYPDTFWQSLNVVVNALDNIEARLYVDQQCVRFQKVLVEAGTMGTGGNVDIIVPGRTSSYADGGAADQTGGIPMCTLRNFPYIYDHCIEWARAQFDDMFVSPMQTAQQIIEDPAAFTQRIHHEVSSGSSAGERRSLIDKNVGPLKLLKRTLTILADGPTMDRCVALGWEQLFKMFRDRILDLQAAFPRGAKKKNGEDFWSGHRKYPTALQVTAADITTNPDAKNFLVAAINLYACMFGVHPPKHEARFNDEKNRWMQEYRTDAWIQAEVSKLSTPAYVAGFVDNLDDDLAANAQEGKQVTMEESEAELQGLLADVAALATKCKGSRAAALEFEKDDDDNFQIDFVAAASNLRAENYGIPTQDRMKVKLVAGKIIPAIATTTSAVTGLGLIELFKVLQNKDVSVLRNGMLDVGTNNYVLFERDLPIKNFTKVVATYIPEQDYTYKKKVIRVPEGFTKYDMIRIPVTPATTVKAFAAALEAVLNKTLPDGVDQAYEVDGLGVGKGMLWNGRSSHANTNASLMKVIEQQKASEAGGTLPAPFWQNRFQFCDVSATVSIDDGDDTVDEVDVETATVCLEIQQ
# [3] = target: AMP-activated protein kinase, AMPK (Homo sapiens) (UniProt P54646+O43741+P54619+Q9UGJ0+Q9Y478+Q13131+Q9UGI9); assay: AMP-dependent Kinase enzyme assay. An in vitro enzyme assay that detects ADP turnover that is directly proportional to AMPK activity. This uses naive AMPK that is activated during the assay with MK-8722; assay type: functional; details: 30 µM
# [4] = target: Sialic acid-binding Ig-like lectin 9 (Homo sapiens) (UniProt Q9Y336); assay: Hs-Siglec9 ALPHAscreen SOP 20170721; details: 10 µM
# Trypanosoma cruzi = assay: Trypanosoma cruzi phosphomannomutase and mannose-1-phosphate guanylyltransferase assay; assay type: functional; details: 10 µM
# [5] = target: T2, Arginase-2, mitochondrial (Homo sapiens) (UniProt P78540); assay: in vitro enzyme assay to detect the production of urea directly proportional to the activity of Arginase II; assay type: functional; details: 33.3 µM; note: in the data most compounds retested in dose-response had high values
# T2 sequence (whole entry): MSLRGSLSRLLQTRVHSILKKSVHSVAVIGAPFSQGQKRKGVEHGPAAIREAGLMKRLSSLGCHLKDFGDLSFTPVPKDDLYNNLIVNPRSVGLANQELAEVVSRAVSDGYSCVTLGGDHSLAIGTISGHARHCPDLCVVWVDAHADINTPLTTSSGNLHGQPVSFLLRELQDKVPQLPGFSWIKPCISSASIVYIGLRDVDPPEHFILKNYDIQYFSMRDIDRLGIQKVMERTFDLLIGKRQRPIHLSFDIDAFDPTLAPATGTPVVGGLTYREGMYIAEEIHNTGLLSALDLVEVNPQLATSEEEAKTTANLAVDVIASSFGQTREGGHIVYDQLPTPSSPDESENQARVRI
# [6] = target: T3, Proteasome subunit beta (Trypanosoma cruzi) (UniProt O96673); assay: Trypanosoma cruzi proteasome chymotrypsin-like activity (TcProtChymo) assay.; note: in the data most compounds retested in dose-response had high values; assay type: functional; details: 9.37 µM
# T3 sequence (whole entry): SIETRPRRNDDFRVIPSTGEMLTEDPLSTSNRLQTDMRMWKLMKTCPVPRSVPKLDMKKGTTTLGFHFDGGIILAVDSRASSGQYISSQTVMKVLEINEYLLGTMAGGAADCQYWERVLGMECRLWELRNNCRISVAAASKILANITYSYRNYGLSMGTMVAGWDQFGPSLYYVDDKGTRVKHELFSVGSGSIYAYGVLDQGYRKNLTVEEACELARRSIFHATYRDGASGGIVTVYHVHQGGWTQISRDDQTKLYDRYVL
# Homo sapiens = organism: Homo sapiens; assay: To identify inhibition of the IFN signalling (Jak-Stat) pathway via expression of an eGFP reporter gene under the control of an IFN-stimulated response element (ISRE) containing MxA promoter.; assay type: functional; details: 30 µM
# [7] = target: T4, Tyrosyl-tRNA synthetase, putative (Trypanosoma cruzi (strain CL Brener)) (UniProt Q4DSP6); assay: Trypanosoma cruzi tyrosyl tRNA synthetase (TcYRS) _High Tyrosine SOP; assay type: functional; details: 30 µM; note: in the data most compounds retested in dose-response had high values
# T4 sequence (whole entry): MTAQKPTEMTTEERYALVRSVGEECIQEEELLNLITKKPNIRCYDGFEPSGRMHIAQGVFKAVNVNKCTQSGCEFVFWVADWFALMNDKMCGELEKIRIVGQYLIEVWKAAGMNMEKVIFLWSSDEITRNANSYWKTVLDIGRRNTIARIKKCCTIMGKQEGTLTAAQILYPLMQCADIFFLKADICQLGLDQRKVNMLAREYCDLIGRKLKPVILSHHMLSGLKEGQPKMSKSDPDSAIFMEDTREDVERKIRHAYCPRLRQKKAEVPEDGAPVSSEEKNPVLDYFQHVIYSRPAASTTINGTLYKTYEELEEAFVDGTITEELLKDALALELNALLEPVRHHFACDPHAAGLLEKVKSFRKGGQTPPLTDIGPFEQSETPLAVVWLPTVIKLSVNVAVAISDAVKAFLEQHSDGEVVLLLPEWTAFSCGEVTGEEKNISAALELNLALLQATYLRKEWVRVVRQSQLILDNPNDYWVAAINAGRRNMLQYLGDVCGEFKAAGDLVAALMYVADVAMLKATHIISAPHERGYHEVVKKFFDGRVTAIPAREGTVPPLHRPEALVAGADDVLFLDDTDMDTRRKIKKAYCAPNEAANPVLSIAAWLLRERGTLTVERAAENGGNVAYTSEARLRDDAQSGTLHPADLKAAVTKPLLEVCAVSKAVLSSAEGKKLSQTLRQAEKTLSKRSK
# [8] = target: T4, Tyrosyl-tRNA synthetase, putative (Trypanosoma cruzi (strain CL Brener)); assay: Trypanosoma cruzi tyrosyl tRNA synthetase (TcYRS) SOP; assay type: functional; details: 30 µM
# [9] = target: Chromo domain-containing protein 1 (Saccharomyces cerevisiae (strain ATCC 204508 / S288c) (Baker's yeast)) (UniProt P32657); assay: ScCHD-1 Enzyme Inhibition Assay; assay type: functional; details: 30 µM; note: in the data most compounds retested in dose-response had high values
# Chromo domain-containing protein 1 (Saccharomyces cerevisiae (strain ATCC 204508 / S288c) (Baker's yeast)), sequence (P32657 whole entry, the tested form may be a part): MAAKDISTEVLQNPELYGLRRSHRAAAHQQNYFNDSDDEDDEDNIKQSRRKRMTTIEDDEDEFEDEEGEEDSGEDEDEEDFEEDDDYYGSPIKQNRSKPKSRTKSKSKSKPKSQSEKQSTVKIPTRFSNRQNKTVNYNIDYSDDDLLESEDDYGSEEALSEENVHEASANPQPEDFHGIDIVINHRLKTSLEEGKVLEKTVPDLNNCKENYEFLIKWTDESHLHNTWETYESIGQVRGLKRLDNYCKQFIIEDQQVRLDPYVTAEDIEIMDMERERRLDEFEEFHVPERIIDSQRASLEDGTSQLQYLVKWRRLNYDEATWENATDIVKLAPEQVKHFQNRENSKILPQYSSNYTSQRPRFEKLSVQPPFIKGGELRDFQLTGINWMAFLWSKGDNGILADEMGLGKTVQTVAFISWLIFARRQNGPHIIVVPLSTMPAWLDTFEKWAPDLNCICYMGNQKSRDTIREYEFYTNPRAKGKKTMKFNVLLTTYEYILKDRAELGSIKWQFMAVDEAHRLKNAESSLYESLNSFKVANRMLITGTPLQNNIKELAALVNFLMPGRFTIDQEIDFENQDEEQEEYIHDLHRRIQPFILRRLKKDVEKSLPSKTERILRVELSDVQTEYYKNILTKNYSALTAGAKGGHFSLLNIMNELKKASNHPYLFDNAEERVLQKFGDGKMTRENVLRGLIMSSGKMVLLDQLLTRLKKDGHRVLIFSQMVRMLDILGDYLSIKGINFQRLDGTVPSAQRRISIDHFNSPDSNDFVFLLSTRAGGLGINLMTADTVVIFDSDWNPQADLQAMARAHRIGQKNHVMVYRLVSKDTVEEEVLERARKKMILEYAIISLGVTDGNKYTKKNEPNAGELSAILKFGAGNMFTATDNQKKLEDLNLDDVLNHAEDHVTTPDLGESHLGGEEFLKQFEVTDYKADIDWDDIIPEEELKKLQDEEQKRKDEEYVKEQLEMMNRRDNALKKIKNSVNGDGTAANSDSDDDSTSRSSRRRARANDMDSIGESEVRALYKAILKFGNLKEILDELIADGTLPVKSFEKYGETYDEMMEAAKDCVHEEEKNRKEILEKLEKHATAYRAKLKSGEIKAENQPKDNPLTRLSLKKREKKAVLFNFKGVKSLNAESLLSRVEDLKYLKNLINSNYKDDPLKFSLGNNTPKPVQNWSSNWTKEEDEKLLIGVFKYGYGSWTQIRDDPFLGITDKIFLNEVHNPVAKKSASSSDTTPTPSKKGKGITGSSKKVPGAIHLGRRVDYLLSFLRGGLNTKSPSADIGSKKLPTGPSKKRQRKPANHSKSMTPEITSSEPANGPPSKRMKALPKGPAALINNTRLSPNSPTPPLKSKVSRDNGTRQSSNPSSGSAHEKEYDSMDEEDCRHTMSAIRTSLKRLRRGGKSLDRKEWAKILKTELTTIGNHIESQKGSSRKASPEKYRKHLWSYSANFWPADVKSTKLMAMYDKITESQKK
# Protein translocase subunit SecA (Escherichia coli (strain K12)), sequence (P10408 whole entry): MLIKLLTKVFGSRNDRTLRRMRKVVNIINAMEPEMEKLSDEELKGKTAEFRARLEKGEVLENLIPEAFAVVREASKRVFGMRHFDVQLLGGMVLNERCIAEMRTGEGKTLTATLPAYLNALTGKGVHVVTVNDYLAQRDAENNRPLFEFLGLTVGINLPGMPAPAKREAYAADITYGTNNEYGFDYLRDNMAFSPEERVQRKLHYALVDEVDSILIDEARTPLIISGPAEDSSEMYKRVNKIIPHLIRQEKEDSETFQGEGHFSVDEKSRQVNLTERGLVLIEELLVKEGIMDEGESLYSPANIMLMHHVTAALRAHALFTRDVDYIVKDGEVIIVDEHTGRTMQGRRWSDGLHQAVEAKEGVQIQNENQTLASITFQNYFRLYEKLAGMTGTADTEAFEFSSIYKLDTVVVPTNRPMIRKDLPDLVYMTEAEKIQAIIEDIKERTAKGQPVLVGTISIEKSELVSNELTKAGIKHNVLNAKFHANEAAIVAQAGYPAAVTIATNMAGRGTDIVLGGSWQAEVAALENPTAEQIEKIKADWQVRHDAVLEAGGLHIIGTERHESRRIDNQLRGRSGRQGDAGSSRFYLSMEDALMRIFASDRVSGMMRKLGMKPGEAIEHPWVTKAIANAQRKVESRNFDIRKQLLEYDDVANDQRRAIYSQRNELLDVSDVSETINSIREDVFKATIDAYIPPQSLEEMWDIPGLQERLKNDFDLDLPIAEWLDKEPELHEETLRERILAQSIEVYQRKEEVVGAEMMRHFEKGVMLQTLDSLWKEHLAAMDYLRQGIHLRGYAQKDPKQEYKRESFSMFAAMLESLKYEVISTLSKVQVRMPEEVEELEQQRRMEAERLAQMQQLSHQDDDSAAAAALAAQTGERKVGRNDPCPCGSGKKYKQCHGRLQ
# Sialic acid-binding Ig-like lectin 9 (Homo sapiens), sequence (Q9Y336 whole entry): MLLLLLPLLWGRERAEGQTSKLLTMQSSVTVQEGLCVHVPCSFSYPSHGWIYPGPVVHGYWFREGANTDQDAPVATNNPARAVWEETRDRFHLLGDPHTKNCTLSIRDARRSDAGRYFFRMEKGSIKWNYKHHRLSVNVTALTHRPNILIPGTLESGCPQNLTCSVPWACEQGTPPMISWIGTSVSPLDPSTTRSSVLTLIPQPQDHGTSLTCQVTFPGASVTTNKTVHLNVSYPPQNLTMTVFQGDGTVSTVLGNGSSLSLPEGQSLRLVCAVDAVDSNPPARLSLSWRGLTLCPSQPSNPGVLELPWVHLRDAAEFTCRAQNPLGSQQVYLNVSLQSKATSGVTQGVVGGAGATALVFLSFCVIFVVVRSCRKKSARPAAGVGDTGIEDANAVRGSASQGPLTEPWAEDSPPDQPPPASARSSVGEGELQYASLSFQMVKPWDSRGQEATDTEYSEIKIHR
SMILES,Percent Effect [1] [%],Percent Effect [2] [%],Percent Effect [3] [%],Percent Effect [4] [%],Percent Effect (Trypanosoma cruzi) [%],Percent Effect [5] [%],Percent Effect [6] [%],Percent Effect (Homo sapiens) [%],Percent Effect [7] [%],Percent Effect [8] [%],Percent Effect [9] [%]
O=C(c1cnccn1)N1CCN(Cc2ccncc2)c2ncccc2C1,-1.27,0,2.52,4.53,-1.54,-20.2,2.73,-10.5,2.08,2.5,-3.2
Cc1ccc(NC2CCN(C(=O)c3cc[nH]n3)CC2)nn1,-0.868,0,8.84,3.52,-3.01,1.53,10.7,-13.4,-0.49,-2.44,7.64
CCOc1nnc(CN2CCOC(CNc3cccnn3)C2)s1 (configuration not stated),-1.03,20.8,-24.7,-0.385,2.43,-3.92,11.8,10.6,16.5,7.32,-11.3
CCc1nnc2n1CCN(C(=O)c1ccc3nc(C)c(C)nc3c1)C2,-3.88,1.39,140,3.38,5.34,-1.32,20.7,-6.8,5.26,15.4,-2.97
Cc1nc(CNCC2CCCN2c2cccnn2)no1 (configuration not stated),-3.3,-13,-11.2,-6.04,8.32,-6.53,15.6,-2.13,9.52,14.1,-23.1
Cc1cnn(CC(C)NCc2nc(-c3cccnc3)no2)c1 (configuration not stated),-6.08,-1.39,-14,7.77,-4.76,-1.32,13,-8.09,7.37,5.13,-1.42
CCCNC(=O)CNc1cc(C#N)ccc1OCC,-6.04,22.8,-6.15,3.16,4.82,-6.46,11.7,11.7,4.43,21.5,-7.89
CC(C)c1nccn1C1CCCN(C(=O)c2ccc3[nH]nnc3c2)C1 (configuration not stated),-8.55,7.79,-5.52,-4.53,9.89,-1.05,19,-2.41,4.76,11.8,-22.9
CN(Cc1ccc(F)cc1)C(=O)Cn1nc(-c2ccc(F)cc2)oc1=O,-0.937,2.63,0.873,-13.2,-7.3,11.8,15.4,14.9,-7.45,-2.6,-7.96
COCC1CN(C(=O)c2ccnnc2)Cc2c1cnn2C (configuration not stated),-3.58,-5.33,7.75,-1.95,4.33,-3.5,9.6,9.47,4.25,1.28,-4.09
Cc1nc(C)n(CC2CCCN(CCNC(=O)OC(C)(C)C)C2)n1 (configuration not stated),-0.765,2.6,5.46,11.6,1.67,5.26,5.9,9.69,2.86,0,-4.66
O=C(c1ccncc1)N1CCC(O)(Cn2ccc3ccncc32)CC1,-2.15,6.76,7.19,-2.13,-3.75,0.232,17.9,-0.964,4.3,9.09,-10.5
Cc1oncc1C(=O)N1CCC2(C1)CN(c1cccnc1)C(=O)CN2C (configuration not stated),-3.58,10.7,-0.768,-0.716,4.05,-53.6,4.27,-6.85,2.08,5,-5.61
O=C(COc1cccc2c1CCC2=O)NCCSc1ccccc1,-1.44,5.26,7.61,-2.93,-2.63,10.7,8.92,20.8,-2.13,7.79,-5.02
COCCn1ccc(=O)c(OCC(=O)Nc2ccccc2)c1C,-2.63,6.67,2.07,6.98,1.38,1.23,19.4,-6.23,1.06,20.5,-0.358
CC(C)NC(=O)CS(=O)(=O)Cc1cc(Cl)c2c(c1)OCCO2,-2.36,20.2,-6.59,-0.915,-0.283,-1.52,0.737,13.3,7.39,24.1,-5.39
CCc1ccc(C(=O)Nc2ccc(CC3CC(=O)NC3=O)cc2)cc1 (configuration not stated),-1.66,8.22,15.3,3.15,1.76,5.46,11.9,11.7,2.15,12.5,-6.28
N#CCCN(C(=O)CN1CCCC1c1ccsc1)c1ccccc1F (configuration not stated),-3.56,-18.9,-2.34,-0.732,-2.51,-8.69,-0.718,16.7,3.96,1.22,21.4
O=C(CC1CC1)NCc1cc(=O)n2c(n1)CN(Cc1ccoc1)CCC2,-2.92,-11,-1.08,0.919,7.34,-1.2,18.9,4.85,3.12,6.17,-3.77
Cc1cnc(N2CCCC3(CCN(Cc4csc(C)n4)C3=O)C2)nc1 (configuration not stated),-1.53,10.7,2.83,3.4,0.965,-54.3,5.64,-4.88,4.17,20,-8.92
CN1CCc2c(C#N)c(NCCCN3CCOCC3)n3cnnc3c2C1,-3.76,10.5,2.8,1.44,-1.46,-1.18,13.7,-9.43,4.25,10.4,-1.19
COc1ccc(C[C@H]2CN(c3nnc(C)s3)CC[C@@H]2OC)cc1,-4.17,5.33,-2.8,-1.52,2.7,-49.6,5.81,3.46,-34.4,7.5,86.4
